NadD inh = NadD (S. aureus) enzyme inhibition; purified NadD enzyme, colorimetric absorbance read-out; inhibition, % at 20 µM; actives 0.78% (n = 360,000); AID 602399; in the data active means inhibition above about 26%
B2AR ag = human beta-2 adrenergic receptor agonism by FAP | Am2.2-beta2AR cells, FAP receptor internalization, flow cytometry | response, % (test concentration not listed) | actives 0.43% (n = 340,000);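 active means response above a set limit, near 3 SD of response in nonfluorescent compounds, cut at about 42% in these data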
Target sequence (P07550 whole entry, looked up): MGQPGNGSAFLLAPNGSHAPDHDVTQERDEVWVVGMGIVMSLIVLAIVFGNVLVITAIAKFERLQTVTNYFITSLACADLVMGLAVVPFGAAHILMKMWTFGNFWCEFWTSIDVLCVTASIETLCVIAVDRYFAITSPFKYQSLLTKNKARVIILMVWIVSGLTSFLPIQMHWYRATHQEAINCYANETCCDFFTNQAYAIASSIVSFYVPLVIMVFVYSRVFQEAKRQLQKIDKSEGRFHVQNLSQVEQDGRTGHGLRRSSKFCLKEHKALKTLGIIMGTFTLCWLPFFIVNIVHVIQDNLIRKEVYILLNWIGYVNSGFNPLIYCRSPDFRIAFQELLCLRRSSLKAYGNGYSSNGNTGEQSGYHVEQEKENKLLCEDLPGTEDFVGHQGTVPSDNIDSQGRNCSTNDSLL
GRK2 inh = inhibitors of human GRK2 displacing RNA aptamer; bead flow cytometry, FAM-aptamer displacement from GRK2; inhibition of aptamer binding, % at 10 µM; actives 0.59% (n = 330,000);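 active means inhibition of aptamer binding above 40%, roughly 3 SD of noise, on plates passing a quality check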;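 further: median bead fluorescence of bound FAM aptamer so fluorescent compounds give negative values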
Exocytosis inh = lytic granule exocytosis inhibition. TALL-104 LAMP-1 surface exposure, flow cytometry; cells stimulated with thapsigargin and PMA. inhibition, % at 10 µM. actives 0.66% (n = 360,000). AID 651702;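 active means inhibition above about 55%, limit read from the data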
PP1 counter = blocks human PP1-alpha phosphatase, a PP5 counter-screen; P62136; purified PP1alpha, OMFP fluorescence; inhibition, % at 6.7 µM; actives 0.9% (n = 320,000);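 active means inhibition above the mean inhibition of all tested compounds plus 3 SD, computed separately for each screening campaign, cut at about 15% in these data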
GRK2 CP1 = confirmation of human GRK2 inhibitors displacing RNA aptamer; shares compounds with GRK2 inh; bead-bound GRK2, FAM-aptamer displacement, flow cytometry; aptamer displacement, % at 10 µM; actives 4% (n = 2,000); AID 504451;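 active means aptamer displacement above 40%, near three times the noise of non-fluorescent compounds, on plates passing quality checks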;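 further: negative values mostly reflect intrinsic compound fluorescence rather than true enhancement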
Aptamer quench 1 = fluorescent aptamer quenching in GRK2 counter-screen dose response; shares compounds with GRK2 inh; Fluorescent RNA aptamer beads, flow cytometry; active compounds read high; fluorescence change (kMESF span), kMESF (no concentration beside the values); 110 tested, under 10 active;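 active means compounds whose bead fluorescence drops by more than 37 kMESF across the dose range, marking them as dye quenchers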
Aptamer quench SP = aptamer fluorescence quenching in GRK2 counter-screen; shares compounds with GRK2 inh; Carboxyfluorescein RNA aptamer on beads, flow cytometry quenching; active compounds read low; fluorescence response (% of DMSO), % at 10 µM; 2,000 tested, under 10 active; AID 504580;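 active means compounds that quench the bead-bound fluorescent RNA probe, cutting fluorescence to under half of the solvent control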;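 further: counterscreen run without GRK2 so only probe quenching by compound is measured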
GRK2 confirm 2 = human GRK2 inhibition confirmation, cherry pick 2; shares compounds with GRK2 inh; bead-bound GRK2, FAM-aptamer displacement, flow cytometry; inhibition of aptamer binding, % at 10 µM; 360 tested, under 10 active; AID 504782;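 active means inhibition of aptamer binding above 40%, about triple the noise seen with nonglowing compounds, on plates passing quality control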;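 further: negative values mostly come from compounds that fluoresce themselves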
Aptamer quench 2 = aptamer fluorescence quenching in GRK2 counter-screen dose response | 25 tested, under 10 active | AID 504819 | shares compounds with GRK2 inh | Streptavidin beads, FAM-RNA aptamer fluorescence quenching, flow cytometry | change in fluorescence (kMESF span), kMESF (test concentration not listed);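 active means compounds quenching the bead-bound labeled aptamer, with fluorescence dropping by more than 37 kMESF over the dose range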
FAM quench CP2 = aptamer fluorescence quenching in GRK2 counter-screen; AID 588494; carboxyfluorescein RNA aptamer beads, flow cytometry quenching; active compounds read low; 360 tested, under 10 active; fluorescence response vs DMSO, % at 10 µM; shares compounds with GRK2 inh;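 active means response vs DMSO under 50%, meaning signal dropped by over half, treated as fluorescence quencher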;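 further: labelled aptamer on streptavidin beads without GRK2 as a quench counter-screen; 100% = bead fluorescence of DMSO wells and lower means quenching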
FAM quench DR = aptamer fluorescence quenching in GRK2 powder counter-screen | 35 tested, under 10 active | AID 588496 | shares compounds with GRK2 inh | Bead-bound FAM RNA aptamer fluorescence quenching, flow cytometry; active compounds read low | fluorescence ratio to DMSO, % at 11.1 µM;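 active means compounds that dim the fluorescent label, raw bead signal shifting by over 33 units between lowest and highest dose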
Starred values were filed as active, the others as inactive. Rows were chosen to be rich in hits. Some 2.9% of all compounds tested hit in one or more screens of this group.

How did CC(=O)c1cccc(OCC(=O)Nc2cccc(C(=O)Nc3c(C)n(C)n(-c4ccccc4)c3=O)c2)c1 do in these assays?
NadD inh: 7; B2AR ag: -1; GRK2 inh: 2; Exocytosis inh: 3; PP1 counter: -3

What do the screens show for `COc1cc(/C=N/NC(=O)CSc2ccccn2)ccc1O`?
NadD inh: 1; B2AR ag: 13; GRK2 inh: 0; Exocytosis inh: -8; PP1 counter: -2

What do the screens show for `O=C(CCCCCN1C(=O)[C@@H]2Cc3ccccc3CN2C1=O)Nc1ccccc1Cl`?
NadD inh: -5; B2AR ag: 2; GRK2 inh: 2; Exocytosis inh: 0; PP1 counter: -2

How did Cc1ccc(S(=O)(=O)N2CCC[C@H]2C(=O)OC(C)C(=O)Nc2ncc(Cl)cc2Cl)cc1 (some centres undefined) do in these assays?
NadD inh: -1; B2AR ag: -1; GRK2 inh: 3; Exocytosis inh: -1; PP1 counter: 1

How did O=C(CNc1ccc2ccccc2c1)N/N=C/c1ccc(OC(=O)/C=C/c2ccco2)cc1 do in these assays?
NadD inh: 25; B2AR ag: 0; GRK2 inh: 0; Exocytosis inh: 1; PP1 counter: 5

How did COc1ccc(CNC(=O)C2CC=CCC2C(=O)O)cc1OC (centres undefined) do in these assays?
NadD inh: 3; B2AR ag: -2; GRK2 inh: 0; Exocytosis inh: 1; PP1 counter: 1; GRK2 confirm 2: inactive; FAM quench CP2: 103

What do the screens show for `Cc1ccc(N2C(=O)[C@@H]3C(c4ccc(F)cc4)=NO[C@@H]3C2=O)cc1`?
NadD inh: -9; B2AR ag: -6; GRK2 inh: 4; Exocytosis inh: 0; PP1 counter: 1; GRK2 confirm 2: 1; FAM quench CP2: 102

What do the screens show for `COc1cc(CCC(=O)NCc2ccc(F)cc2)cc(OC)c1OC`?
NadD inh: -6; B2AR ag: -4; GRK2 inh: 35; Exocytosis inh: -4; PP1 counter: -1; GRK2 CP1: -6; Aptamer quench SP: 96

How did Cc1cc(O)c(CN(C)C)c2c1C(=O)/C(=C/c1ccco1)O2 do in these assays?
NadD inh: -3; B2AR ag: -3; GRK2 inh: 5; Exocytosis inh: -8; PP1 counter: -3

What do the screens show for `O=[N+]([O-])c1cc(C(F)(F)F)ccc1Sc1ccc2ccccc2n1`?
NadD inh: 2; B2AR ag: 3; GRK2 inh: 39; Exocytosis inh: -4; PP1 counter: 4; GRK2 CP1: -1; Aptamer quench SP: 84

How did O=C(CCS(=O)(=O)c1ccc(Br)cc1)NCCc1ccccc1 do in these assays?
NadD inh: -4; B2AR ag: -5; GRK2 inh: 70*; Exocytosis inh: 26; PP1 counter: 1; GRK2 CP1: 43*; Aptamer quench 1: -0.7; Aptamer quench SP: 100; Aptamer quench 2: -0.9

What do the screens show for `CCOc1ccc(CCNC(=O)CCS(=O)(=O)c2ccc(Br)cc2)cc1OCC`?
NadD inh: -1; B2AR ag: -3; GRK2 inh: 8; Exocytosis inh: 2; PP1 counter: 2; GRK2 CP1: -1; Aptamer quench 1: -0.5; Aptamer quench SP: 96; FAM quench DR: 99

What do the screens show for `CCOc1ccccc1NC(=O)CCS(=O)(=O)c1cccc2nonc12`?
NadD inh: 3; B2AR ag: -7; GRK2 inh: 2; Exocytosis inh: -2; PP1 counter: -2; GRK2 confirm 2: inactive; FAM quench CP2: 107

How did Cc1nn(-c2ccccc2)c(C)c1/C=C1\C(=O)N(C)C(=S)N1C do in these assays?
NadD inh: -5; B2AR ag: -7; GRK2 inh: 0; Exocytosis inh: -4; PP1 counter: -2

What do the screens show for `O=C(NCc1ccco1)c1cccc(NC(=O)c2ccccc2)c1`?
NadD inh: 3; B2AR ag: -4; GRK2 inh: 0; Exocytosis inh: -2; PP1 counter: 6; GRK2 CP1: -3; Aptamer quench SP: 106

What do the screens show for `CCNC(=S)N/N=C/c1cc(C)n(-c2ccc(Cl)cc2)c1C`?
NadD inh: 8; B2AR ag: -9; GRK2 inh: 0; Exocytosis inh: 0; PP1 counter: 3

Results for NS(=O)(=O)c1ccc(CCNC(=O)CCS(=O)(=O)c2ccc(Br)cc2)cc1 ?
NadD inh: -10; B2AR ag: -3; GRK2 inh: 87*; Exocytosis inh: -3; GRK2 confirm 2: 74*; Aptamer quench 2: 2.7; FAM quench CP2: 101; FAM quench DR: 101

What do the screens show for `CN1CCN(c2ccc(S(=O)(=O)N3CCOCC3)cc2NC(=O)COc2ccc(C#N)cc2)CC1`?
NadD inh: 4; B2AR ag: 6; Exocytosis inh: -1

Results for Oc1cccc(Nc2c3ccccc3nc3ccccc23)c1 ?
NadD inh: -12; B2AR ag: 7; GRK2 inh: 0; Exocytosis inh: 28; PP1 counter: -1

How did COc1ccc(CNC(=O)CCS(=O)(=O)c2ccc(Br)cc2)cc1 do in these assays?
NadD inh: -2; B2AR ag: 1; GRK2 inh: 89*; Exocytosis inh: 21; PP1 counter: 0; GRK2 CP1: 38; Aptamer quench 1: 8.5; Aptamer quench SP: 102; Aptamer quench 2: 1.8; FAM quench DR: 103

Results for O=C(CCS(=O)(=O)c1ccc2c(c1)NC(=O)CS2)NCCc1ccc(Cl)cc1 ?
NadD inh: -7; B2AR ag: 10; GRK2 inh: 10; Exocytosis inh: 34; PP1 counter: -3

How did CC(C)Cc1nnc(NC(=O)CCS(=O)(=O)c2ccc(Cl)cc2)s1 do in these assays?
NadD inh: 2; B2AR ag: -7; GRK2 inh: 0; Exocytosis inh: -1; PP1 counter: -4; GRK2 CP1: -5; Aptamer quench SP: 96
